Among the test systems are HCT-15 colon; HT29 colon; SNB-75 CNS; SNB-19 CNS; U251 CNS; PC-3 prostate; SK-MEL-5 melanoma; UACC-62 melanoma; LOX IMVI melanoma; SK-MEL-2 melanoma; EKVX NSCLC; SN12C renal; UO-31 renal; TK-10 renal; A498 renal; CCRF-CEM leukemia; MOLT-4 leukemia.
Experiment in all cases: NCI-60 one-dose screen, 48 h (100 = growth as untreated, 0 = no growth, -100 = all killed)
The next assay has as its system SK-MEL-28 melanoma. The settings on record: 10 µM unless noted.
The test system of another assay is ACHN renal. The conditions noted are these: 10 µM unless noted.
The subject of the next assay is CAKI-1 renal. The conditions noted are these: 10 µM unless noted.

Molecules are shown by their SMILES. Where “and” joins values, the source holds several entries; their conditions need not be identical. Equal values may be shown once. About 83,000 compounds went through this panel and 20% of them were active in at least one assay; those are over-represented in the sample as a whole.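 Interpretation: 100, growth as untreated; towards 0, rising growth inhibition; 0, no net growth; 0 to -100, cell death. Compounds scoring below 10 were considered active.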 A number with no mark means an inactive call. Calls of active or inactive are those of the source.

In the case of `CCOC(=O)c1c(C)oc(C)c(C(=O)OCC)c1=O`, the growth in the assay with HCT-15 colon (10 µM unless noted) is 106% and 102%; with HT29 colon (10 µM unless noted), 105% and 106%; in the assay on SNB-75 CNS (10 µM unless noted) it was 96.5% and 99.5%; with SNB-19 CNS (10 µM unless noted), 102% and 90.2%; with U251 CNS (10 µM unless noted), 111% and 101%; with PC-3 prostate (10 µM unless noted), 94.1% and 88.6%. The growth is 111% and 104% with SK-MEL-5 melanoma (10 µM unless noted); 111% and 96.6% in the assay on UACC-62 melanoma (10 µM unless noted); 103% and 97.3% in the assay on LOX IMVI melanoma (10 µM unless noted); 109% and 112% in the assay on SK-MEL-28 melanoma; 111% and 112% in the assay on SK-MEL-2 melanoma (10 µM unless noted); 128% and 104% in the assay on EKVX NSCLC (10 µM unless noted). Besides, the growth with SN12C renal (10 µM unless noted) was 113% and 97.9%; in the assay on UO-31 renal (10 µM unless noted) it was 96.6% and 86.9%; in the assay with TK-10 renal (10 µM unless noted), 98.1% and 106%; in the assay on ACHN renal it was 102% and 105%; in the assay on CAKI-1 renal, 103% and 95.4%; in the assay on A498 renal (10 µM unless noted), 113% and 117%. Besides, the growth with CCRF-CEM leukemia (10 µM unless noted) is 96% and 108%; in the assay on MOLT-4 leukemia (10 µM unless noted), 150% and 80.2%.

For the compound `Cc1cc(-c2ccc(NS(=O)(=O)c3ccccc3)c(C)c2)ccc1NS(=O)(=O)c1ccccc1`, the growth is 84.8% and 84.9% in the assay with HCT-15 colon (10 µM unless noted); 74.2% and 99.7% in the assay on HT29 colon (10 µM unless noted); 72.6% and 105% with SNB-75 CNS (10 µM unless noted); 91.4% and 101% with SNB-19 CNS (10 µM unless noted); 94% and 95.2% in the assay with U251 CNS (10 µM unless noted); 63.1% and 78.7% in the assay with PC-3 prostate (10 µM unless noted). Moreover, the growth in the assay with SK-MEL-5 melanoma (10 µM unless noted) was 87.2%; in the assay with UACC-62 melanoma (10 µM unless noted), 55.8% and 63.5%; in the assay with LOX IMVI melanoma (10 µM unless noted), 84% and 75%; in the assay on SK-MEL-28 melanoma, 92.2% and 109%; in the assay on SK-MEL-2 melanoma (10 µM unless noted), 85% and 102%; in the assay with EKVX NSCLC (10 µM unless noted) it was 61.5% and 73.6%. In addition, the growth with SN12C renal (10 µM unless noted) is 94.7% and 98.4%; in the assay on UO-31 renal (10 µM unless noted), 66.7% and 108%; in the assay on TK-10 renal (10 µM unless noted), 83.4% and 109%; in the assay on ACHN renal, 81.2% and 96.7%; in the assay with CAKI-1 renal, 61.3% and 98.8%; in the assay with A498 renal (10 µM unless noted) it was 90.8% and 89.8%. Also, the growth is 80.5% and 86.6% in the assay with CCRF-CEM leukemia (10 µM unless noted); 41% and 56.3% in the assay on MOLT-4 leukemia (10 µM unless noted).

As to `C1CCCCNCCC1`, the growth was 113% with HCT-15 colon (10 µM unless noted); 95.1% in the assay on HT29 colon (10 µM unless noted); 99.5% in the assay with SNB-75 CNS (10 µM unless noted); 110% in the assay on SNB-19 CNS (10 µM unless noted); 103% in the assay on U251 CNS (10 µM unless noted); 101% in the assay with PC-3 prostate (10 µM unless noted). In addition, the growth is 109% in the assay on SK-MEL-5 melanoma (10 µM unless noted); 103% in the assay on UACC-62 melanoma (10 µM unless noted); 111% with LOX IMVI melanoma (10 µM unless noted); 109% with SK-MEL-28 melanoma; 115% in the assay with SK-MEL-2 melanoma (10 µM unless noted); 99.8% with EKVX NSCLC (10 µM unless noted). The growth was 108% with SN12C renal (10 µM unless noted); 92.5% with UO-31 renal (10 µM unless noted); 125% with TK-10 renal (10 µM unless noted); 117% in the assay on ACHN renal; 90.2% in the assay on CAKI-1 renal; 113% in the assay on A498 renal (10 µM unless noted). In addition, the growth was 104% in the assay with CCRF-CEM leukemia (10 µM unless noted) and 110% with MOLT-4 leukemia (10 µM unless noted).

Turning to `CCN(CC)C(=O)c1cccnc1`, the growth with HCT-15 colon (10 µM unless noted) was 106%; in the assay with HT29 colon (10 µM unless noted), 103%; with SNB-75 CNS (10 µM unless noted) it was 98.7%; with SNB-19 CNS (10 µM unless noted), 105%; in the assay on U251 CNS (10 µM unless noted), 96.2%; with PC-3 prostate (10 µM unless noted) it was 100%. In addition, the growth is 103% with SK-MEL-5 melanoma (10 µM unless noted); 105% with UACC-62 melanoma (10 µM unless noted); 100% in the assay on LOX IMVI melanoma (10 µM unless noted); 111% in the assay with SK-MEL-28 melanoma; 108% with SK-MEL-2 melanoma (10 µM unless noted); 112% in the assay with EKVX NSCLC (10 µM unless noted). The growth with SN12C renal (10 µM unless noted) was 106%; in the assay with UO-31 renal (10 µM unless noted), 116%; with TK-10 renal (10 µM unless noted), 97.8%; in the assay with ACHN renal, 107%; in the assay on CAKI-1 renal it was 97.4%; with A498 renal (10 µM unless noted), 114%. For the same compound, the growth in the assay with CCRF-CEM leukemia (10 µM unless noted) was 97.4%; with MOLT-4 leukemia (10 µM unless noted), 92.8%.

For the compound `O=C(O)c1sccc1O`, the growth with HCT-15 colon (10 µM) was 81%; in the assay on HCT-15 colon (100 µM), 31.5%; with HT29 colon (10 µM) it was 105%; in the assay on HT29 colon (100 µM), 30.2%; in the assay on SNB-75 CNS (10 µM), 84.6%; with SNB-75 CNS (100 µM), 28.5%. For the same compound, the growth was 82.1% in the assay with SNB-19 CNS (10 µM); 34.8% in the assay on SNB-19 CNS (100 µM); 76.6% with U251 CNS (10 µM); 15.9% in the assay on U251 CNS (100 µM); 49.3% with PC-3 prostate (10 µM); 23% in the assay with PC-3 prostate (100 µM). The growth was 78.6% in the assay on SK-MEL-5 melanoma (10 µM); 7.35% (active) in the assay on SK-MEL-5 melanoma (100 µM); 56.5% with UACC-62 melanoma (10 µM); 0.233% (active) with UACC-62 melanoma (100 µM); 80.3% in the assay with LOX IMVI melanoma (10 µM); 2.04% (active) with LOX IMVI melanoma (100 µM). Besides, the growth in the assay on SK-MEL-2 melanoma (10 µM) is 87.2%; in the assay with SK-MEL-2 melanoma (100 µM) it was 8.51% (active); in the assay on EKVX NSCLC (10 µM), 81.3%; in the assay on EKVX NSCLC (100 µM), 33.5%; in the assay with SN12C renal (10 µM), 76.3%; in the assay with SN12C renal (100 µM), 35.7%. Further, the growth in the assay with UO-31 renal (10 µM) was 48.1%; in the assay on UO-31 renal (100 µM) it was 26.7%; with TK-10 renal (10 µM), 133%; in the assay on TK-10 renal (100 µM), 68.8%; in the assay on ACHN renal, 70.7%; in the assay with A498 renal (10 µM) it was 89.1%. For the same compound, the growth in the assay with A498 renal (100 µM) was 46.2%; in the assay with CCRF-CEM leukemia (10 µM) it was 47.7%; in the assay with CCRF-CEM leukemia (100 µM) it was 15.1%; in the assay on MOLT-4 leukemia (10 µM), 46.1%; with MOLT-4 leukemia (100 µM), 17.4%.

The values above are taken from PubChem BioAssay (NCI).
